Experimental findings from PubChem BioAssay (Tox21) are described below.

Each structure is given as a SMILES string. “And” between values parts separate entries of the source, which are not always exact repeats. Equal entries are not always repeated. The source made the active and inactive calls. Where a call stands in place of a potency, no number is given. The call rests on the fitted dose curve; in most records, active means well fitted curve in the direction sought with a large enough effect in the repeat runs; inconclusive means weak or mixed curves; inactive means flat fitted curve, though single readings scatter.
Potency means the concentration at half of the fitted maximal effect; tags describe the fitted curve by direction and shape or compound fluorescence and quenching.

The nature of the assay: qHTS assay to test for compound auto fluorescence at 535 nm (green) in HEK293 cell free culture (AID 720682). To be noted: cell-free medium, green autofluorescence 485/535 nm; series mostly up to 91.3 µM. The text has this:
U.S. Tox21 Program National Center for Advancing Translational Sciences [NCATS] NIH Chemical Genomics Center [NCGC] U.S. Environmental Protection Agency [EPA] National Institutes of Environmental Health Sciences [NIEHS] National Toxicology Program [NTP] U.S. Food and Drug Administration [FDA] Tox21 Assay Overview: Compound auto fluorescence often interferes with screening of the compound library against various biological targets and signaling pathways. Some of these compounds may have fluorophoric properties. Such properties may interfere with the assay outputs resulting in false positives and/or negatives. To decrease such complications and ensure the compound activities are relevant in terms of biological response, the Tox21 10K compound library was screened for auto fluorescence. From the fluorophores used as reporter signals in our screening assays, the auto fluorescence equivalencies of compounds against three fluorophores have been evaluated: Triamterene, Fluorescein and Rose Bengal sodium for blue, green and red fluorescence, respectively. The fluorescence intensities were measured using Excitation/Emission wavelengths at 405/460nm, 485/535nm and 540/590nm for blue, green and red labels, respectively. This assay includes the green fluorescence data.
Tox21 Assay Protocol Summary: 5 uL of culture medium (DMEM containing 10% FBS) per well was dispensed into black wall/clear bottom 1536-well plates using a Multidrop Combi Dispenser (ThermoFisher Scientific, Waltham, MA). After 23 nL compound or DMSO vehicle was transferred into assay plate by a pintool work station (Kalypsys, San Diego, CA), fluorescence intensities in the assay plates were measured by an Envision (PerkinElmer, Shelton, CT) plate reader using three labels for measuring blue, green and red fluorescence at […] 460, 535 and 590nm respectively.
For orientation: Quantitative high-throughput screening tests each substance at several concentrations.
For the compound `CCOC(N)=O`, the Potency entry was “inactive”.

On to `CCCCC1(COC(=O)CCC(=O)O)C(=O)N(c2ccccc2)N(c2ccccc2)C1=O`, for which the Potency result was “inactive”.

`CN(C)C(=S)SC(=S)N(C)C`: the Potency result was “inactive”.

Regarding `CC(=O)CCC(=O)O`, the Potency entry is “inactive”.

Take `COc1ccc(C(Cl)=C(c2ccc(OC)cc2)c2ccc(OC)cc2)cc1`: the Potency entry was “inactive”.

For the compound `Oc1ccccc1`, the Potency result is “inactive”.

As to `Cc1ncc([N+](=O)[O-])n1CCO`, the Potency result is “inactive”.

As for `O=C1O[C@H]([C@@H](O)CO)C(O)=C1O`, the Potency entry was “inactive”.

Take `CCCCCCCC(=O)OCC(COC(=O)CCCCCCC)OC(=O)CCCCCCC`: the Potency entry is “inactive”.

As for `CC(C)c1c(C(=O)Nc2ccccc2)c(-c2ccccc2)c(-c2ccc(F)cc2)n1CC[C@@H](O)C[C@@H](O)CC(=O)O`, the Potency entry was “inactive”.

As to `CC1(C)S[C@@H]2[C@H](NC(=O)[C@H](N)c3ccccc3)C(=O)N2[C@H]1C(=O)O`, the Potency entry was “inactive”.

Take `CCOc1ccc(NC(C)=O)cc1`: the Potency result was “inactive”.

On to `Cc1cn([C@H]2C=C[C@@H](CO)O2)c(=O)[nH]c1=O`, for which the Potency result is “inactive”.

Consider `COc1ccc(CN(CCN(C)C)c2ccccn2)cc1`, for which the Potency result is “inactive”.

With `CNNCc1ccc(C(=O)NC(C)C)cc1`, the Potency result was “inactive”.

Regarding `NC(=O)c1cccnc1`, the Potency entry is “inactive”.

In the case of `O=C1OC2(c3ccccc31)c1cc(Br)c(O)c(Br)c1Oc1c2cc(Br)c(O)c1Br`, the Potency was 11.2 µM [fluorescent] (active) and 17.8 µM [fluorescent] (active).

As for `CN(N=O)C(=O)N[C@@H]1[C@@H](O)[C@H](O)[C@@H](CO)O[C@@H]1O`, the Potency entry was “inactive”.

As for `O=C(Nc1ncc([N+](=O)[O-])s1)c1cccs1`, the Potency entry is “inactive”.

For the compound `Cn1c(=O)c2c(ncn2C)n(C)c1=O`, the Potency entry is “inactive”.

On to `NS(=O)(=O)c1cc2c(cc1Cl)NCNS2(=O)=O`, for which the Potency entry was “inactive”.

For `COc1ccc(OC(F)(F)F)cc1CN[C@H]1CCCN[C@H]1c1ccccc1`, the Potency entry was “inactive”.

Take `CC/C(=C(\c1ccccc1)c1ccc(OCCN(C)C)cc1)c1ccccc1`: the Potency result is “inactive”.

As for `CCCCCCc1ccc(O)cc1O`, the Potency entry was “inactive”.

On to `CN1[C@@H]2CC(OC(=O)[C@H](CO)c3ccccc3)C[C@H]1[C@@H]1O[C@@H]12` (stereo not given in full), for which the Potency entry is “inactive”.

For the compound `CN(C)CCOC(C)(c1ccccc1)c1ccccn1` (stereo not given), the Potency entry was “inactive”.

With `O=c1[nH]cc(F)c(=O)[nH]1`, the Potency entry is “inactive”.

On to `CN[C@H]1CC[C@@H](c2ccc(Cl)c(Cl)c2)c2ccccc21`, for which the Potency result was “inactive”.

For the compound `CC12CCC(CC1)C(C)(C)O2`, the Potency result is “inactive”.

Take `C[C@](N)(Cc1ccc(O)c(O)c1)C(=O)O`: the Potency entry was “inactive”.

Regarding `CCCCCCCCCCCCCCCC[N+](C)(C)Cc1ccccc1`, the Potency entry is “inactive”.

Turning to `CS(=O)(=O)OCCCCOS(C)(=O)=O`, the Potency entry is “inactive”.

Take `Cc1cc(=O)oc2cc(O)ccc12`: the Potency entry was “inactive”.

As to `C=CCc1ccc(O)c(OC)c1`, the Potency entry is “inactive”.

Take `CN1CCC[C@H]1c1cccnc1`: the Potency result is “inactive”.

As for `CCCCOC(=O)c1ccc(O)cc1`, the Potency result was “inactive”.

For the compound `COc1ccc2cc(S(=O)(=O)N[C@H](CC(=O)N[C@H](Cc3ccc(CN4[C@H](C)CCC[C@@H]4C)cc3)C(=O)N(C)C(C)C)c3ccc4c(c3)OCO4)ccc2c1`, the Potency entry is “inactive”.

`Nc1ccc([N+](=O)[O-])cc1O`: the Potency result was “inactive”.

For the compound `O=CC(=O)c1ccccc1`, the Potency result was “inactive”.

Take `O=C1NC(=O)C(c2ccccc2)(c2ccccc2)N1`: the Potency result was “inactive”.
